This assay has as its target furin, P09958. Put plainly: furin cleavage Z-score vs untreated control; higher = more cleavage, active = 3.5 or more, inactive = 1 or less, 8 variable residues between constant flanks. A digest of the protocol:
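Abundance of DNA freed from bead-bound 8-mer peptide–cDNA fusions by purified furin was measured as sequencing read counts after PCR adapter tagging. Cutting ran 7.5, 15 or 30 min in 0.01 ml of 50 mM HEPES pH 7.5 with CaCl2 and NaCl at 1:10 enzyme:substrate. The cleavage Z-score expresses these log counts against furin-free reactions after lowess adjustment and median absolute deviation scaling.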

The values below come from the supplement of paper PMC3545927.

The list shows a part of the results. The true hit rate is not given.

Sequence of furin, P09958 (P09958 whole entry, the tested form may be a part): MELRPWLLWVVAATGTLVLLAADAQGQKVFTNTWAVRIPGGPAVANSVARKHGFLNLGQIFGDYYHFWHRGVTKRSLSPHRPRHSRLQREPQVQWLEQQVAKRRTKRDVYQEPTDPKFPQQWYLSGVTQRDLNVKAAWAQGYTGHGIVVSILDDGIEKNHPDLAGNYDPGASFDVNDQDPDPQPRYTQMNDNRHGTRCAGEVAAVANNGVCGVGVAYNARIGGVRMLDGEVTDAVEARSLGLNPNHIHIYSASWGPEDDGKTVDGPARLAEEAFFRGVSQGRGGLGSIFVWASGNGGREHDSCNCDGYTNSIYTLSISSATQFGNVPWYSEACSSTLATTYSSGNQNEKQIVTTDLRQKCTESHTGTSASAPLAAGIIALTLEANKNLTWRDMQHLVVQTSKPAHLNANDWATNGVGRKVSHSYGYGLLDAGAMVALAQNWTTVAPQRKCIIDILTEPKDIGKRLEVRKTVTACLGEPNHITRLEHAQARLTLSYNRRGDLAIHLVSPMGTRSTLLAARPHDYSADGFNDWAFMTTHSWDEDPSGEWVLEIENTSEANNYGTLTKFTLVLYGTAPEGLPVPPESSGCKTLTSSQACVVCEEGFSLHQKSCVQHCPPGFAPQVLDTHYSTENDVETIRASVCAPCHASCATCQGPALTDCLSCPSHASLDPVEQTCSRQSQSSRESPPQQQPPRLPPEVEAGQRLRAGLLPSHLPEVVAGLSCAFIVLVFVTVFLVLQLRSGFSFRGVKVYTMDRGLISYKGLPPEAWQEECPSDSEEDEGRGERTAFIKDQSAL

B1: HC1398 (peptide)
chain: CADRLQVLDSAGNASASA
For the sequence B1, the “furin cleavage Z-score” value (7.5 min) amounted to 1.26, the “furin cleavage Z-score” value (15 min) is 0.665 (inactive) and the “furin cleavage Z-score” value (30 min) was 0.144 (inactive).

B2: HC1024 (peptide)
chain: CAQFKQKALGAGNASASA
For B2, the “furin cleavage Z-score” value is 0.453 (inactive) (7.5 min), -0.904 (inactive) (15 min) and 0.989 (inactive) (30 min).

B3: HC1507 (peptide)
chain: CANCGYRRCRAGNASASA
Take B3: the “furin cleavage Z-score” value (7.5 min) was -0.406 (inactive), the “furin cleavage Z-score” value (15 min) was -0.477 (inactive) and the “furin cleavage Z-score” value (30 min) is 0.265 (inactive).

B4: HC592 (peptide)
chain: CAPLNVRGGRAGNASASA
On to B4, for which the “furin cleavage Z-score” value runs as follows: (7.5 min) -0.486 (inactive); (15 min) 0.851 (inactive); (30 min) 0.124 (inactive).

B5: HC661 (peptide)
chain: CAPVSARRGRAGNASASA
In the case of B5, the “furin cleavage Z-score” value was 3.67 (active) (7.5 min), 2.35 (15 min) and 2.39 (30 min).

B6: HC2180 (peptide)
chain: CAECVTSTWVAGNASASA
As for B6, the “furin cleavage Z-score” value runs as follows: (7.5 min) 0.903 (inactive); (15 min) 2.44; (30 min) 0.32 (inactive).

B7: FS-169 (peptide)
chain: CAGVARVRKSAGNASASA
Take B7: the “furin cleavage Z-score” value by setting is: (7.5 min) 7.76 (active); (15 min) 6.48 (active); (30 min) 7.18 (active).

B8: FS-290 (peptide)
chain: CARPSRLKKFAGNASASA
Take B8: the “furin cleavage Z-score” value is -0.934 (inactive) (7.5 min), -0.739 (inactive) (15 min) and -0.88 (inactive) (30 min).

B9: HC2316 (peptide)
chain: CAGVPCHRPSAGNASASA
B9: the “furin cleavage Z-score” value reads like this: (7.5 min) 0.883 (inactive); (15 min) -1.9 (inactive); (30 min) 1.03.

B10: FS-127 (peptide)
chain: CAGPARPWKSAGNASASA
Turning to B10, the “furin cleavage Z-score” value (7.5 min) is 0.451 (inactive), the “furin cleavage Z-score” value (15 min) is -1.62 (inactive) and the “furin cleavage Z-score” value (30 min) is -1.1 (inactive).

B11: FS-786 (peptide)
chain: CAGRARCYRSAGNASASA
Consider B11, for which the “furin cleavage Z-score” value was 5.83 (active) (7.5 min), 5.27 (active) (15 min) and 4.62 (active) (30 min).

B12: FS-661 (peptide)
chain: CAGVARFYRSAGNASASA
Turning to B12, the “furin cleavage Z-score” value runs as follows: (7.5 min) 6.6 (active); (15 min) 7.47 (active); (30 min) 8.24 (active).

B13: HC667 (peptide)
chain: CAGPADGMVSAGNASASA
Regarding B13, the “furin cleavage Z-score” value reads like this: (7.5 min) 0.24 (inactive); (15 min) 0.132 (inactive); (30 min) -1.59 (inactive).

B14: FS-429 (peptide)
chain: CAGKSRLKKSAGNASASA
On to B14, for which the “furin cleavage Z-score” value (7.5 min) was 3.94 (active), the “furin cleavage Z-score” value (15 min) is 3.83 (active) and the “furin cleavage Z-score” value (30 min) is 4.7 (active).

B15: FS-875 (peptide)
chain: CASVNRNKKSAGNASASA
Regarding B15, the “furin cleavage Z-score” value was -0.482 (inactive) (7.5 min), -0.223 (inactive) (15 min) and 1.34 (30 min).

B16: HC2522 (peptide)
chain: CASTQCSAHLAGNASASA
For the sequence B16, the “furin cleavage Z-score” value reads like this: (7.5 min) 1.38; (15 min) 0.361 (inactive); (30 min) 0.641 (inactive).

B17: HC1271 (peptide)
chain: CASPDAELIEAGNASASA
Take B17: the “furin cleavage Z-score” value is -0.191 (inactive) (7.5 min), -1.02 (inactive) (15 min) and -2.02 (inactive) (30 min).

B18: HC2571 (peptide)
chain: CASTPCSAHDAGNASASA
For B18, the “furin cleavage Z-score” value runs as follows: (7.5 min) -1.23 (inactive); (15 min) -0.24 (inactive); (30 min) -0.964 (inactive).

B19: HC1065 (peptide)
chain: CAFNILGGWVAGNASASA
B19: the “furin cleavage Z-score” value by setting is: (7.5 min) -0.849 (inactive); (15 min) -1.69 (inactive); (30 min) 0.522 (inactive).

B20: HC890 (peptide)
chain: CATQTVDFSLAGNASASA
B20: the “furin cleavage Z-score” value (7.5 min) was 0.518 (inactive), the “furin cleavage Z-score” value (15 min) is 0.088 (inactive) and the “furin cleavage Z-score” value (30 min) is -1.06 (inactive).

B21: HC1984 (peptide)
chain: CAIVCCSMSYAGNASASA
Take B21: the “furin cleavage Z-score” value (7.5 min) is 0.599 (inactive), the “furin cleavage Z-score” value (15 min) was 0.44 (inactive) and the “furin cleavage Z-score” value (30 min) was 1.09.

B22: HC2070 (peptide)
chain: CAVVCCSMVYAGNASASA
For the sequence B22, the “furin cleavage Z-score” value is 1.39 (7.5 min), -0.784 (inactive) (15 min) and -0.578 (inactive) (30 min).

B23: HC587 (peptide)
chain: CAVEAQLHVWAGNASASA
Regarding B23, the “furin cleavage Z-score” value is, setting by setting: (7.5 min) 0.261 (inactive); (15 min) 1.76; (30 min) 0.118 (inactive).

B24: FS-915 (peptide)
chain: CAQSLRQRKSAGNASASA
On to B24, for which the “furin cleavage Z-score” value (7.5 min) was 0.195 (inactive), the “furin cleavage Z-score” value (15 min) is 0.0646 (inactive) and the “furin cleavage Z-score” value (30 min) was 0.773 (inactive).

B25: FS-1525 (peptide)
chain: CAGPARSHRSAGNASASA
Take B25: the “furin cleavage Z-score” value (7.5 min) is 2.6, the “furin cleavage Z-score” value (15 min) was 5.21 (active) and the “furin cleavage Z-score” value (30 min) was 5.09 (active).

B26: FS-645 (peptide)
chain: CACPGRPWKSAGNASASA
As for B26, the “furin cleavage Z-score” value reads like this: (7.5 min) 0.174 (inactive); (15 min) 0.632 (inactive); (30 min) -1.05 (inactive).

B27: HC2394 (peptide)
chain: CAEVPCHRKSAGNASASA
On to B27, for which the “furin cleavage Z-score” value reads like this: (7.5 min) 0.666 (inactive); (15 min) 1.67; (30 min) 0.974 (inactive).

B28: FS-160 (peptide)
chain: CAGKPRVRKSAGNASASA
Regarding B28, the “furin cleavage Z-score” value is 11.6 (active) (7.5 min), 11.6 (active) (15 min) and 7.27 (active) (30 min).

B29: HC1296 (peptide)
chain: CAPAEILRKSAGNASASA
As for B29, the “furin cleavage Z-score” value by setting is: (7.5 min) -1.4 (inactive); (15 min) -0.0107 (inactive); (30 min) -2.04 (inactive).

B30: FS-244 (peptide)
chain: CAGMIRVRKSAGNASASA
As for B30, the “furin cleavage Z-score” value was 9.53 (active) (7.5 min), 9.46 (active) (15 min) and 8.14 (active) (30 min).

B31: HC1689 (peptide)
chain: CAMYECSQHLAGNASASA
Take B31: the “furin cleavage Z-score” value by setting is: (7.5 min) 1.1; (15 min) 2.02; (30 min) 0.756 (inactive).

B32: HC137 (peptide)
chain: CAEVVYSTWVAGNASASA
In the case of B32, the “furin cleavage Z-score” value reads like this: (7.5 min) -0.752 (inactive); (15 min) 0.088 (inactive); (30 min) 1.03.

B33: HC2533 (peptide)
chain: CASTPCSRHLAGNASASA
As to B33, the “furin cleavage Z-score” value is 1.13 (7.5 min), 0.843 (inactive) (15 min) and -0.486 (inactive) (30 min).

B34: HC48 (peptide)
chain: CATTPMSGSWAGNASASA
In the case of B34, the “furin cleavage Z-score” value reads like this: (7.5 min) -1.24 (inactive); (15 min) -0.966 (inactive); (30 min) -0.511 (inactive).

B35: FS-1348 (peptide)
chain: CAIRARVARAAGNASASA
As for B35, the “furin cleavage Z-score” value runs as follows: (7.5 min) 9.33 (active); (15 min) 9.7 (active); (30 min) 7.2 (active).

B36: HC656 (peptide)
chain: CAAACGDIINAGNASASA
In the case of B36, the “furin cleavage Z-score” value (7.5 min) was -0.691 (inactive), the “furin cleavage Z-score” value (15 min) was -0.739 (inactive) and the “furin cleavage Z-score” value (30 min) was -0.629 (inactive).

B37: FS-1245 (peptide)
chain: CAPSNRSARAAGNASASA
As for B37, the “furin cleavage Z-score” value runs as follows: (7.5 min) 8.79 (active); (15 min) 11.3 (active); (30 min) 9 (active).

B38: HC1088 (peptide)
chain: CAYGAGVAGAAGNASASA
On to B38, for which the “furin cleavage Z-score” value (7.5 min) was -0.899 (inactive), the “furin cleavage Z-score” value (15 min) is -0.739 (inactive) and the “furin cleavage Z-score” value (30 min) is -0.913 (inactive).

B39: HC1579 (peptide)
chain: CAPTLWARMIAGNASASA
Regarding B39, the “furin cleavage Z-score” value is, setting by setting: (7.5 min) 0.463 (inactive); (15 min) 2.4; (30 min) 0.0409 (inactive).

B40: FS-2912 (peptide)
chain: CAREIRQAFKAGNASASA
Turning to B40, the “furin cleavage Z-score” value (7.5 min) is 0.791 (inactive), the “furin cleavage Z-score” value (15 min) is 0.404 (inactive) and the “furin cleavage Z-score” value (30 min) was 0.281 (inactive).

B41: FS-1043 (peptide)
chain: CAPEIRQARAAGNASASA
Turning to B41, the “furin cleavage Z-score” value was 3.65 (active) (7.5 min), 4.35 (active) (15 min) and 4.12 (active) (30 min).

B42: FS-5 (peptide)
chain: CAAMFRVRRNAGNASASA
B42: the “furin cleavage Z-score” value is 13 (active) (7.5 min), 11.7 (active) (15 min) and 9.8 (active) (30 min).

B43: FS-2988 (peptide)
chain: CARLKKSQFLAGNASASA
With B43, the “furin cleavage Z-score” value is -1.1 (inactive) (7.5 min), -0.681 (inactive) (15 min) and -1.54 (inactive) (30 min).
